Shiga toxin inh: inhibitors of Shiga toxin in Vero cells; Vero cells, Shiga toxin protein synthesis inhibition reporter; inhibition, % at 38.7 µM; hit rate 9.2% among 290,000; AID 2315; in the data active = inhibition mostly above about 28%, no sharp cut-off; inactive = mostly below about 43%; also: 0% is about no effect
LASV entry inh: inhibitors of Lassa virus binding or cell entry; Lassa virus pseudotype entry inhibition, cell reporter; Potency, µM (top dose mostly 37.9 µM), inactives show top-dose activity change, negative = inhibition, usual class: inhibitors; hit rate 1.2% among 300,000; AID 540256; calls by dose curve; tested in HEK293 cells; also: potency is read from the fitted curve at half-maximal effect; % is scaled to controls: 0 for no effect and ±100 for the full control effect; nearly all actives have a fitted effect of over 50% in size
MARV entry inh: blocks Marburg virus binding to or entry into cells. Potency, µM (top dose mostly 37.8 µM), for inactives: at the top dose activity change, negative = inhibition, hits mostly inhibitors. hit rate 1.8% among 300,000. AID 540276. Marburg virus pseudotyped entry inhibition, cell reporter; calls by dose curve; tested in HEK293 cells; also: potency is read from the fitted curve at half-maximal effect; % is scaled to controls: 0 for no effect and ±100 for the full control effect
Cycloheximide cs: counter-screen for Shiga toxin inhibitors: cycloheximide protein synthesis inhibition; cell reporter, cycloheximide protein synthesis inhibition counterscreen; max response, %; hit rate 12% among 300,000; AID 2314; in the data active = max response mostly above about 13%, no sharp cut-off; inactive = mostly below about 14%; also: read at 38.3 µM for the half of the compounds with a filed dose; 0% is about no effect
Pf growth 96h: inhibits malaria parasite growth, 96 h. P. falciparum luciferase reporter growth, 96 h. Potency, µM (doses to about 28.7 µM), for inactives: top-dose activity change, negative = inhibition, hits mostly inhibitors. hit rate 6.9% among 320,000. AID 504834; also: potency is read from the fitted curve at half-maximal effect; % is scaled to controls: 0 for no effect and ±100 for the full control effect
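Delayed-death screen, second-generation endpoint: infected erythrocytes, 2% hematocrit, 0.05% parasitemia final; 96 hours at 37 C, 5% CO2; luciferase detection reagent; luminescence decrease equals reduced growth.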
Pf growth 48h: P. falciparum growth inhibition at 48 hours (one generation); P. falciparum luciferase growth in erythrocytes, 48 h; Potency, µM (top dose mostly 28.7 µM), inactives show at the top dose activity change, negative = inhibition, hits mostly inhibitors; hit rate 5.9% among 310,000; AID 504832; also: potency is read from the fitted curve at half-maximal effect; % is scaled to controls: 0 for no effect and ±100 for the full control effect
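Luminescence readout; reporter = integrated firefly luciferase in P. falciparum. RBC culture at 2% hematocrit, 0.1% parasitemia final, 37 C/5% CO2; decreased signal taken as growth inhibition.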
The depositor's hits bear a star; ? = inconclusive; / = no result given; + = active, no number; [ ] = dose if it differs, or a comment. A selection: hits, their analogues and other compounds. The true share with any hit is near 19%. Unless noted, calls follow the shape of the dose curve; as a rule, active = well fitted inhibition curve with a large enough effect; inconclusive = small, poorly fitted or top-dose-only effect, or another doubt; inactive = no such curve, though single readings can be large or run the other way.

SMILES	Shiga toxin inh	LASV entry inh	MARV entry inh	Cycloheximide cs	Pf growth 96h	Pf growth 48h
Cc1ccc(-n2nc3ccc(NC(=O)c4oc5ccccc5c4C)cc3n2)cc1	/	-7%[46.1 µM]	/	/	/	/
Cc1cccc(-n2c(C)c(C)c3c(N)ncnc32)c1	19	-5%	2%	19*	-5%	?
CCC1OC(=O)C(C)[C@@H](O[C@H]2C[C@@](C)(OC)C(O)C(C)O2)C(C)[C@@H](O[C@@H]2OC(C)CC(N(C)C)C2O)[C@@](C)(O)CC(C)C(=O)[C@@H](C)C(O)[C@]1(C)O (stereo partly drawn)	/	/	/	/	?	-14%
CCOc1ccc2ncc(C(=O)c3ccc(OC)cc3)c(N3CCN(CC)CC3)c2c1	27	/	/	-2	38%	?
CCN1CCN(C2=C(NS(=O)(=O)c3ccc(C)cc3)C(=O)c3ccccc3C2=O)CC1	38	/	/	23*	1.7µM*	2.9µM*
Fc1ccc(-c2nnc(CSc3nnc(-c4cccs4)o3)o2)cc1	28	13%	25%	10	65%	/
COC(=O)c1sc(NC(=O)C2CCCO2)c(C(=O)OC)c1C (stereo not drawn)	-7	4%	-6%	-2	?	?
COc1ccc(N(CCCN2C(=O)c3cccc4cccc(c34)C2=O)C(=O)c2cccnc2)cc1	9	?	?	-3	-24%	?
N=C1c2ccccc2CN1NC(=O)c1cccc(S(=O)(=O)N2CCOCC2)c1	-17	/	1%	-2	-19%	16%
OCCC1CN(Cc2cc3c(cc2Cl)OCO3)CCN1Cc1ccccc1 (stereo not drawn)	-13	-1%[46.1 µM]	-3%[46.1 µM]	-1	10µM*	?
N#C/C(=C\c1cccc([N+](=O)[O-])c1)c1nnc2n1CCCCC2	-6	-10%	?	-2	41%	13%
CC(=O)c1ccc(N2CC(C)(C)C2=O)cc1	15	-1%[46.1 µM]	?	2	35%	22%
Cc1nn(-c2ccccn2)c2c1C(=O)CC(C)(C)C2Br (stereo not drawn)	4	/	/	2	?	15µM*
C=CCn1c(N)c(C(=O)OCC)sc1=S	-17	-4%	12%	-5	0%	2%
COC(=O)c1cc2c(ccn2-c2ccc(F)cc2)n1Cc1ccc(C#N)cc1	-12	?	?	-3	0%	?
CCOC(=O)/C(=N\Nc1ccccc1)S(=O)(=O)c1ccccc1	25	-5%	-24%	22	0%	/
CCCCCC(=O)N1C[C@@H](O)[C@H](n2cc(-c3ccc(F)cc3)nn2)C[C@H]1c1ccc(OC)cc1	/	11%[46.1 µM]	/	/	/	/
COc1cccc(NC(=O)Nc2nc(SC(C)(C)C)ns2)c1	/	/	/	25*	-91%	?
N#C/C(=N\Nc1ccc(Cl)cc1)C(N)=S	46*	?	?	23*	?	24%
COc1cccc(C(=O)NCC(=O)OCC(=O)Nc2cc(OC)c([N+](=O)[O-])cc2C)c1	8	6%	20%	-2	15%	8%
Cc1cc(NC(=O)CSc2nnc(COc3cccc(C)c3C)n2Cc2ccco2)no1	-11	11%	16%	-1	59%	22%
CCn1c(=O)c(=O)[nH]c2cc(C(=O)Nc3ccc(S(=O)(=O)N4CCCC4)cc3)ccc21	-5	12%	11%	-3	74%	?
CCOC(=O)CSc1nc(C)c2cccc(C)c2n1	14	15%[46.1 µM]	9%[46.1 µM]	10	10%	0%
CCN(CC)C(=O)CSc1nnc(-c2ccccc2)o1	82	3%	-10%	35	/	105%
Brc1ccc(-c2csc3ncnc(-n4nnc5ccccc54)c23)cc1	11	?	13µM*	4	?	-14%
SMILES	Shiga toxin inh	LASV entry inh	MARV entry inh	Cycloheximide cs	Pf growth 96h	Pf growth 48h
CC(C)(C)c1ccc(/C=C2\SC(=O)N(CCNC(=O)c3cccc(S(=O)(=O)N4CCOCC4)c3)C2=O)cc1	131*	?	?	69*	-49%	-36%
COc1ccc(F)cc1COc1nc(C)nc2ccccc12	10	11%	-27%[46.1 µM]	-2	?	-18%
CCOc1ccc(-n2c(C)c(C(C)=O)c3cc(O)ccc32)cc1	1	/	/	2	15%	-18%
O=C(COc1ccc(Cl)cc1[N+](=O)[O-])NC1CCCCC1	71*	/	/	24*	-9%	111%
Cc1ccc(C2=N/C(=C/N3CCOCC3)C(=O)O2)cc1	68*	21%	25%	50*	3%	94%
COc1ccc(N2CCc3c(C)nc4c(OC)cc(OC)cc4c32)c(OC)c1	-14	?	12µM*	-2	15µM*	?
COCCn1nnnc1C(C(C)C)N1CCOCC1 (stereo not drawn)	1	-15%	-3%	0	8.3µM*	-1%
COc1ccc(-c2nc3n(c(=O)c2C#N)CCCS3)cc1	0	2%	-2%	15*	-2%	/
CCOc1ccc(NC(=O)n2ncc3c(C)cccc32)cc1	48*	/	/	30*	1%	178%
COC(=O)N/N=C/c1cc(N=Nc2ccccc2Cl)ccc1O	22	/	/	15	7.4µM*	?
c1ccc(Oc2cc(-c3ccccc3)ncn2)cc1	127*	8%	?	59*	79%	88%
CCCCc1ccc(/C=C2\C(=O)c3ccccc3C(O)=C2C(=O)OCC)cc1	30*	/	/	16*	?	?
CCN(CC)c1ccc(NC(=O)c2ccccc2OCC(=O)OC)cc1	18	21%	-1%	17	-26%	-1%
CCCC(=O)Nc1ccc(S(=O)(=O)N2CCC(c3nc4ccccc4[nH]3)CC2)cc1	/	1%	2%	/	5.2µM*	13µM*
O=C(Nc1ccc(Cl)cc1)O/N=C(\c1ccccc1)c1ccccn1	25	18%	10%	21*	39%	15%
Cn1c(SCC(=O)N2CCOCC2)nnc1-c1ccc(Cl)cc1Cl	13	8%	?	-1	?	-5%
COCC1CCCN(Cc2cn(Cc3ccccc3)nc2-c2cc3ccccc3o2)C1 (stereo not drawn)	-2	?	2.5µM*	-3	-17%	?
CCOC(=O)C1CCN(C(=O)Cc2ccc(-c3ccccc3)cc2)CC1	3	/	/	2	0%	?
COc1ccc(S(=O)(=O)N2CN(Cc3ccco3)c3nc4ccccc4nc32)cc1	35	-12%	1%	13	43%	12µM*
CC(NCc1ccc2c(c1)OCO2)C(=O)NC1CCCCC1 (stereo not drawn)	-6	-24%	-21%[46.1 µM]	-1	?	8%
Cc1cc(NC(=O)CSc2nnc(C3CC3)n2Cc2ccccc2)no1	-14	-2%	13%	-6	-14%	/
Cc1ccc(NS(=O)(=O)c2c(C(=O)N3CCC(C)CC3)c(C)n(C)c2C)cc1Cl	/	-22%[46.1 µM]	/	/	/	/
CCc1ccccc1NC(=O)c1ccccc1Sc1ccc([N+](=O)[O-])cc1Cl	-9	8%	-8%	-3	-17%	12µM*
COc1ccc(CCNC(=O)c2nonc2N)cc1	46*	4%	10%	21*	151%	93%
COc1ccc(-n2c(SCC(=O)Nc3ccc(Br)cc3)nc(O)cc2=O)cc1	-2	2%	-7%	1	-23%	?

Bioassay records deposited in PubChem by National Center for Advancing Translational Sciences (NCATS).
